This is an account of results in PubChem BioAssay (NCATS).

The nature of test [1]: AP1 Signaling Pathway (AID 357). Also: % is scaled to controls: 0 for no effect and ±100 for the full control effect. The conditions noted are these: ME-180 AP-1-bla reporter, EGF-induced, beta-lactamase ratio, 5 h; at 7.69 µM (top of the series) unless noted. In short, it runs like this: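 First, ME-180 AP-1-bla cells were cultured overnight at 37 °C in low-serum Opti-MEM. Next, titrated compounds with EC50 EGF were incubated 5 hours. Finally, CCF4 was added for 2.5 hours and the 460/530 nm ratio recorded.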

Test [2] addresses Cytochrome P450 1A2 (Homo sapiens) (UniProt P05177). The test can be described thus: p450-cyp1a2 (AID 410; calls by dose curve; also: potency is read from the fitted curve at half-maximal effect). In short, it runs like this:
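20nM CYP1A2, 100uM Luciferin-ME (=Km), 100mM KPO4; cpd 10 min RT; +NADPH regen, 60 min RT; stop/detect 20 min; luminescence. Normalized to furafylline 57 uM = full inhibition.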

Test [3] is described as follows: NFAT Signaling Pathway (AID 444).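 Also: carbachol stimulus at about its EC50 of 1 µM final; % is scaled to controls: 0 for no effect and ±100 for the full control effect.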 The conditions noted are these: Jurkat NFAT-bla M1, carbachol, beta-lactamase ratio, 5 h; at 7.69 µM (top of the series) unless noted. In short, it runs like this:
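Read-out: CCF4 FRET ratio (460 nm/530 nm) after 1 h RT dye loading, used for %activity and AC50 from titration series. Cells: Jurkat NFAT-β-lactamase/M1 line, treated with compound plus 1 uM carbachol for 5 h, 37 °C.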

Test [4] in a line: Stat Signaling Pathway (AID 446).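 Also: ME-180 cervical cancer cells given 40 pM IL-6 alongside compound; SIE-controlled beta-lactamase reporter measured as 460/530 nm FRET emission ratio; % is scaled to controls: 0 for no effect and ±100 for the full control effect.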 As to conditions: ME-180 (cervical carcinoma) SIE beta-lactamase reporter, IL-6 stimulated, 5 h; at 7.69 µM (top of the series) unless noted. In short, it runs like this: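 FRET read-out (405 nm excitation, 460/530 nm emission) of a beta-lactamase reporter under a STAT-inducible element in ME-180 cervical carcinoma cells. Cells with compound receive 40 pM IL-6 for 5 h. Values are normalised to AC90 stimulation and AC90 JAK-inhibitor controls.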

In test [5] the target is Glucocorticoid receptor (Homo sapiens) (UniProt P04150). The test can be described thus: GR-GFP Redistribution (AID 450;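 active = compounds whose dose series gives a full or clear partial fitted curve of increased nuclear translocation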; also: potency is read from the fitted curve at half-maximal effect). The conditions noted are these: U2OS GR-GFP nuclear translocation, laser cytometry, 2 h.
Chain of Glucocorticoid receptor (Homo sapiens) (P04150 whole entry, looked up, the tested form may be a part): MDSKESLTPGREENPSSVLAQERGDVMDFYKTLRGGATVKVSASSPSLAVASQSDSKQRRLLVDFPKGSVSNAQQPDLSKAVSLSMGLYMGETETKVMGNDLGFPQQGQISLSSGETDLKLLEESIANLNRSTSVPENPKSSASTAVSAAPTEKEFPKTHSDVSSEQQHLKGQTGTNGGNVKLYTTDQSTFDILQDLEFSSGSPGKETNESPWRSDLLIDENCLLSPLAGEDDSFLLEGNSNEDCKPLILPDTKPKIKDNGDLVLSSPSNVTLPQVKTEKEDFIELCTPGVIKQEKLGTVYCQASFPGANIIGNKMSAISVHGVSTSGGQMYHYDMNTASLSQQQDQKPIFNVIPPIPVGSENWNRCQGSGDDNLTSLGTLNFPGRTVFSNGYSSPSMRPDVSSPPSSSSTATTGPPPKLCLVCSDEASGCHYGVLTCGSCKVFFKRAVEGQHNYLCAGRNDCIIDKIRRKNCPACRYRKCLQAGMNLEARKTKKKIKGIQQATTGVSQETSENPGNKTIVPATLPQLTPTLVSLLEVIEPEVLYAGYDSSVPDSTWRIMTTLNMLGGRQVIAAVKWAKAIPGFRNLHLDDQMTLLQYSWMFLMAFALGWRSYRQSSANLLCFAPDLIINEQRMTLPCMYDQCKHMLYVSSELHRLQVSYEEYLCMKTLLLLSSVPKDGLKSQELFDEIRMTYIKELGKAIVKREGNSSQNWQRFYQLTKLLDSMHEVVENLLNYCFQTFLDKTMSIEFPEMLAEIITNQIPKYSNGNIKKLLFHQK
In test [6] the target is 3',5'-cyclic-AMP phosphodiesterase 4B (Homo sapiens) (UniProt Q07343). The test is described as follows: qHTS Assay for Inhibitors of PDE-IV (AID 607; active = well fitted activation curve with a large enough effect in the main read-out, with a control signal flat, not every such curve was filed as active; also: % of control where 0% means no effect). In short, it runs like this: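 Cell-based read-out of cAMP via a modified cyclic nucleotide-gated channel and membrane potential dye (535/590 nm) in HEK293 cells expressing PDE4 endogenously. Compounds tested up to 22.9 uM final; 100 uM RO 20-1724 reference.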
Chain of 3',5'-cyclic-AMP phosphodiesterase 4B (Homo sapiens) (Q07343 whole entry, looked up): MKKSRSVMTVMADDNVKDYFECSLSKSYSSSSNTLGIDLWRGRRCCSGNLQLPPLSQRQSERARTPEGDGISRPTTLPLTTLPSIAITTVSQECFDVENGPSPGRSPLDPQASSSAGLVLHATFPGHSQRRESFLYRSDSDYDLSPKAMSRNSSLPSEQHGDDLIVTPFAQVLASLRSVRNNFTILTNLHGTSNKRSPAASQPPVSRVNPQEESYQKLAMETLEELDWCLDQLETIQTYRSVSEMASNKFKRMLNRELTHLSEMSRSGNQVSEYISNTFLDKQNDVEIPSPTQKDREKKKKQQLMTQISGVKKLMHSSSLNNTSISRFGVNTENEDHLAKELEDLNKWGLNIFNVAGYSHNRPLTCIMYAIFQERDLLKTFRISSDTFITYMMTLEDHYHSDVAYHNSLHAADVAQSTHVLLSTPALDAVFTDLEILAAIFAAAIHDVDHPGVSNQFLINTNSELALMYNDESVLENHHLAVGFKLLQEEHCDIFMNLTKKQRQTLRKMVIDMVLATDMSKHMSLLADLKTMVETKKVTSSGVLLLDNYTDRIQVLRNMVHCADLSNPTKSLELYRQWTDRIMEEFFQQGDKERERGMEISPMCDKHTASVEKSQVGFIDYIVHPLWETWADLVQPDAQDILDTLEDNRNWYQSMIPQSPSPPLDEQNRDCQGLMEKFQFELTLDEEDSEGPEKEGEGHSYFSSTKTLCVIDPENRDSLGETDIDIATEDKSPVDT
For orientation: Quantitative high-throughput screening tests each substance at several concentrations.

For test [7], the target named is Glucocorticoid receptor (Homo sapiens) (UniProt P04150). The test can be described thus: GR-EFC Redistribution (AID 451; calls by dose curve; also: potency is read from the fitted curve at half-maximal effect). The conditions noted are these: CHO-K1 GR-EFC translocation, beta-gal luminescence, 2 h. The procedure, abridged: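 Translocation of GR-ED fusion to nuclear EA restores b-gal, read by luminescence after 1 h room-temperature detection. Engineered CHO-K1 biosensor cells, 1,000/well, exposed 2 h at 37 C to titrations up to 46 uM final.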

In test [8] the target is Mitogen-activated protein kinase 10 (Mus musculus) (UniProt Q61831). The test can be described thus: JNK3 AlphaScreen Assay (AID 530).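 Also: kinase came from lysate of stimulated human HepG2 cells; signal reports phosphorylation of biotinylated GST-cJun 1-79 at Ser73 with 10 µM ATP; % is scaled to controls: 0 for no effect and ±100 for the full control effect.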 In short, it runs like this: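 Kinase buffer: 20 mM Tris-HCl pH 7.6, 10 mM MgCl2, 1 mM DTT, 0.1 mM Na3VO4, 0.01% Tween-20; ATP 10 uM. Substrate biotin-GST-cJun(1-79), enzyme from activated HepG2 lysates. Detection by Ser73 phospho-antibody AlphaScreen.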

Test [9] addresses Cytochrome P450 3A4 (Homo sapiens) (UniProt P08684). The test can be described thus: qHTS Assay for Activators of Cytochrome P450 3A4 (AID 885; active = well fitted curve in the direction sought with a large enough effect; an effect the other way counts as inactive or inconclusive; also: nearly all actives have a fitted effect of over 65% in size). In short, it runs like this: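 Luminescent readout of luciferin formed from 25 uM Luciferin-PPXE (KM level) by 20 nM CYP3A4 in 200 mM KPO4, with 60 min NADPH-driven reaction at room temperature after 10 min compound exposure. Ketoconazole (57 uM) defined 100% inhibition.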

For test [10], the target named is Cytochrome P450 2C19 (Homo sapiens) (UniProt P33261). The test is described as follows: qHTS Assay for Inhibitors and Substrates of Cytochrome P450 2C19 (AID 899; active = well fitted curve in the direction sought with a large enough effect; an effect the other way counts as inactive or inconclusive; also: potency is read from the fitted curve at half-maximal effect; nearly all actives have a fitted effect of over 60% in size). The procedure, abridged: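 Reactions contain 5nM enzyme, 10uM Luciferin-H EGE (KM) and 50mM KPO4; compound preincubates 10 min at 37C, NADPH regeneration starts turnover for 60 min. Luminescence after detection reagent gives activity.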
Chain of Cytochrome P450 2C19 (Homo sapiens) (P33261 whole entry, looked up): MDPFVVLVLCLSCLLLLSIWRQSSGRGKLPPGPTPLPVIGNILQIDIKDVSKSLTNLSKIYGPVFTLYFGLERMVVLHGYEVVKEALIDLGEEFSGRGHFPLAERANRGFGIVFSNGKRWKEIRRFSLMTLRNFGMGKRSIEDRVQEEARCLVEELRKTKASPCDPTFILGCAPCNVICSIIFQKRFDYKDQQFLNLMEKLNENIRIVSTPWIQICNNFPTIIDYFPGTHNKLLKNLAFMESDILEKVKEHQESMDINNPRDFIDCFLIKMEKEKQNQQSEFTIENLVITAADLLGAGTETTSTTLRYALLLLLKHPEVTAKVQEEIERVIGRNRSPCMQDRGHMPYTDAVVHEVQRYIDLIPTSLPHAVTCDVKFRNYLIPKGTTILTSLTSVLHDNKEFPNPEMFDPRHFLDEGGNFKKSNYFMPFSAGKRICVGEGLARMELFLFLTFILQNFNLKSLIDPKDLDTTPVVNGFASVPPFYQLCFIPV

Structures are written as SMILES. A number with no mark means an inactive call. Records with an inconclusive call do not appear. Activity calls are given as the source filed them. Unless noted, calls follow the shape of the dose curve; as a rule, active = well fitted curve in either direction with a large enough effect (not every such curve was filed as active); inconclusive = small, poorly fitted or top-dose-only effect, or another doubt; inactive = flat fitted curve, though single readings scatter. Where only a bound is given, the exact number is not on record here.

Chain of Cytochrome P450 1A2 (Homo sapiens) (P05177 whole entry, looked up): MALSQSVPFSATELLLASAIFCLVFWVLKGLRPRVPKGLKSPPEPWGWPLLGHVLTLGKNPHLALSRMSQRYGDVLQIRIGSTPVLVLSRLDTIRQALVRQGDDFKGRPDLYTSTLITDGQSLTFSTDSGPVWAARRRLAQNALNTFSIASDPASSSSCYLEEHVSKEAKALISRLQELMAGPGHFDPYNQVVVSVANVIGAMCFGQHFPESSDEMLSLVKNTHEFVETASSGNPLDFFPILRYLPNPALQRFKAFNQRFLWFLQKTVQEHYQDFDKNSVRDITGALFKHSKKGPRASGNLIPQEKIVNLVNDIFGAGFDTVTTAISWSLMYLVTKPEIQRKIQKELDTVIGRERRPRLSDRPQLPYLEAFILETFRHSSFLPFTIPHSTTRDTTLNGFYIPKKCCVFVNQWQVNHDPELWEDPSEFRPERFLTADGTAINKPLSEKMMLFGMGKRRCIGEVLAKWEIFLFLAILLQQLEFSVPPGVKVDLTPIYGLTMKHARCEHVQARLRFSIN
Chain of Cytochrome P450 3A4 (Homo sapiens) (P08684 whole entry, looked up): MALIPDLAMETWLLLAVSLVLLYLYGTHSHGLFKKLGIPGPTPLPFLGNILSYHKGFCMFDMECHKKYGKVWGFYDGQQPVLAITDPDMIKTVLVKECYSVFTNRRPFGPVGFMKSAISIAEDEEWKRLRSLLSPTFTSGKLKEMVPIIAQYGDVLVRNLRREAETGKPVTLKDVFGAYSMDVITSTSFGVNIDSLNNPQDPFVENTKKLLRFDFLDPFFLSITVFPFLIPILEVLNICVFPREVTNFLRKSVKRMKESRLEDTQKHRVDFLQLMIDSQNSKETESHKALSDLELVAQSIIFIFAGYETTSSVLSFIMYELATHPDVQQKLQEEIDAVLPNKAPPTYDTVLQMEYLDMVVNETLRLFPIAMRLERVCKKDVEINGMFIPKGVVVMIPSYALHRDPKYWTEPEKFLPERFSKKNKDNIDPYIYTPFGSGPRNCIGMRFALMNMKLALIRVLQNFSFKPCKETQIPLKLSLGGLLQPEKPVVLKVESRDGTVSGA

With `O=C(O)[C@H]1[O][Sb][O][C@@H](C(=O)O)C1O` (stereo partly specified), the activity change, negative = inhibition in [1] is 1.25%; in [2], -15% [at 2.29 µM]; in test [3], 8.28%. In addition, the activity, negative = inhibition in test [4] is 6.32%. Further, in test [5], the Potency was > 46 µM. In addition, the result in [6] was inactive.
For the molecule `c1cc(CCN2CCCCC2)ccn1`, the activity change, negative = inhibition in [1] is 1.53%; in test [3] it was 7.13%; in test [8], 1.02% [at 11.4 µM]. For the same molecule, the activity, negative = inhibition in test [4] is 6.27%. For the same molecule, the figures for the Potency in [5] and in test [7] were > 46 µM and > 9.22 µM, respectively. The result in test [6] was inactive. In [9], the activity change, positive = activation was -36% [at 11.4 µM].
Take `O=C(O)C[C@H]1OCC=C2CN3CC[C@@]45C6=CC(=O)C(=O)C([N+](=O)[O-])=C6N[C@H]4[C@H]1[C@H]2C[C@@H]35`: the activity change, negative = inhibition in [1] is 4.93%; in test [3], 2.25%; in [8], -0.499% [at 11.4 µM]. Further, the activity, negative = inhibition in test [4] was 2.08%. Further, the Potency in [5] is > 46 µM; in test [7], > 9.22 µM. The call in [6] was inactive.
Take `C[C@@H]1CC[C@@H]2N(C1)C[C@H]1[C@@](O)([C@H](O)C[C@]3(O)[C@H]4CC[C@H]5[C@]6(O)O[C@]4(C[C@]13O)[C@@]5(C)CC[C@@H]6O)[C@@]2(C)O`: the results for the activity change, negative = inhibition in [1], in test [3] and in [8] were 0.655%, 4.97% and 4.3% [at 11.4 µM], respectively. For the same molecule, in [2], the Potency entry was “inactive”. In test [4], the activity, negative = inhibition was -1.33%. In test [7], the Potency is > 9.22 µM. Also, the call in test [6] was inactive.
As to `FC(F)(F)c1nc2ccc(SSc3ccc4nc(C(F)(F)F)[nH]c4c3)cc2[nH]1`, the activity change, negative = inhibition was -1.24% in test [1] and 12.4% [at 11.4 µM] in test [8]. For the same molecule, the Potency in test [2] is 0.501 µM (active); in test [5] it was > 46 µM; in test [7], > 9.22 µM; in [10] it was 5.01 µM (active). Further, the activity, negative = inhibition in test [4] was -6.22%. Also, in [6], the outcome was inactive.
